78 molecules from PubChem BioAssay AID631 (The Scripps Research Institute Molecular Screening Center, 2007) can be followed below.

Out of some 200,000 compounds screened, about 810 (0.41%) were called active. Cut-off read from the data, not from the text of the source: active = activation above about 19%; inactive = the rest. The sample as a whole holds a higher share of actives than the screen did.

The target in this experiment is Peroxisome proliferator-activated receptor gamma (Homo sapiens) (UniProt P37231). The experiment can be described thus: PPARgamma agonists recruiting SRC-1 coactivator, primary screen, biochemical (AID 631).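 Note: 0% = DMSO and 100% = reference agonist.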 As to conditions: PPARgamma-SRC-1 coactivator recruitment biochemical assay; at 8 µM; hits give high values.
Peroxisome proliferator-activated receptor gamma (Homo sapiens), sequence (P37231 whole entry, looked up): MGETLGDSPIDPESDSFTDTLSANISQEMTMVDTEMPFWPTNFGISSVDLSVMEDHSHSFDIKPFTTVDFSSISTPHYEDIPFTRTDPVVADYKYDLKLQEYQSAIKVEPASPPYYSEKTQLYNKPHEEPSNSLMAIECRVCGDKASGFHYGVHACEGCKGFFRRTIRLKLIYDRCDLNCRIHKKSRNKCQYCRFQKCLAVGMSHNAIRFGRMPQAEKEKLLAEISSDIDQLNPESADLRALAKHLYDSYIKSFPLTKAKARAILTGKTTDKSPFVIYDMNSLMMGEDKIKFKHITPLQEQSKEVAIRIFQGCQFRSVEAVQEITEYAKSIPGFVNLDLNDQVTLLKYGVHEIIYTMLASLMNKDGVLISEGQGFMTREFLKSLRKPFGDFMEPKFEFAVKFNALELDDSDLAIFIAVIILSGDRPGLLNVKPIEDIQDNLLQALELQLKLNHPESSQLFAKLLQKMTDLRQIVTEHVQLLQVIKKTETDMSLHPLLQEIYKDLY
For `COc1ccc(OC)c(-c2csc(NC(=O)C3=NNC(=O)CC3)n2)c1`, the activation was -3.7% (inactive).

For the molecule `Cc1cccc(OCc2ccc(C(=O)Nc3ccc(F)cc3)cc2)c1`, the activation was 8.1% (inactive).

Take `N#C/C(C(=O)N1CCOCC1)=C1/SC(Cc2ccc(F)cc2)C(=O)N1c1ccccc1` (stereo not drawn): the activation is -4.4% (inactive).

In the case of `Cc1ccc(OCC(=O)Nc2ccc(-c3nc4ncccc4o3)cc2)cc1`, the activation was 19.5% (active).

Consider `COc1cc(CNC2CCCC2)c(Br)cc1OCc1ccccc1`, for which the activation was 1.4% (inactive).

In the case of `CC1=C(C(=O)N(C)C)C(c2ccccc2OC(F)F)NC(=O)N1` (stereo not drawn), the activation is 6.7% (inactive).

In the case of `Cc1ccc2c(c1)C1CN(C)CCC1N2C(=O)c1ccccc1NS(=O)(=O)c1ccc(F)cc1C` (stereo not drawn), the activation was 1.7% (inactive).

With `Cc1cccc2nc(CSc3nc4[nH]ncc4c(=O)n3-c3cccc(Cl)c3)cc(=O)n12`, the activation was 3.8% (inactive).

Turning to `COc1ccc(C2c3[nH]c4ccccc4c3CCN2CCCn2cccn2)cc1C` (stereo not drawn), the activation was -5% (inactive).

Regarding `Cn1c(=O)cc(SCC(=O)N2CCCC2)c2cc(Cl)ccc21`, the activation was 53.4% (active).

As to `CCS(=O)(=O)Nc1cc(C(=O)OC)ccc1C(=O)OC`, the activation was 7% (inactive).

Turning to `CCN(CC)CCCNC(=O)CCc1ccccc1`, the activation was 3.3% (inactive).

Regarding `Cc1ccc2nc(-c3cccc(Br)c3)cc(C(=O)Nn3cnnc3)c2c1`, the activation was -0.9% (inactive).

For the molecule `COc1ccc(Nc2nc(=O)[nH]nc2C)cc1`, the activation was 5.2% (inactive).

With `COc1ccc(-c2ccc(CNCCCN3CCOCC3)o2)cc1Cl`, the activation was 10.2% (inactive).

As for `COc1ccc(-c2nnco2)cc1OC`, the activation is -4% (inactive).

Consider `CSc1c(SCc2ccccc2)cnn(Cc2ccccc2)c1=O`, for which the activation is 24% (active).

Turning to `Cc1cccc(NC(=O)c2ccc3nsnc3c2)c1C`, the activation is 4.5% (inactive).

For the molecule `COc1cccc(CNC(=O)Cc2csc(Nc3nc(=S)[nH]c4ccccc34)n2)c1`, the activation was -3.6% (inactive).

In the case of `CCOC(=O)Cc1csc(SCC(=O)NC(C)C23CC4CC(CC(C4)C2)C3)n1` (stereo not drawn), the activation is -9% (inactive).

For `C/C(=N\Nc1nc(N2CCOCC2)nc(N2CCOCC2)n1)c1ccc([N+](=O)[O-])cc1`, the activation was 1.7% (inactive).

As to `CNC(=S)Nc1ccc([N+](=O)[O-])cc1`, the activation is 7.4% (inactive).

For the molecule `COc1ccccc1C1/C(=C(/O)c2ccc(OC(C)C)cc2)C(=O)C(=O)N1c1cc(C)on1` (stereo not drawn), the activation is 16.5% (inactive).

For the molecule `Fc1ccc(COc2cccc(-c3n[nH]c(=S)o3)c2)cc1`, the activation was 61.7% (active).

On to `CCOc1cccc(C(=O)Nc2nnc(-c3cccs3)s2)c1`, for which the activation is 41.8% (active).

Turning to `Cc1ccc(NC(=O)CSCC(=O)NC2CCCCC2)cc1`, the activation is 6.7% (inactive).

For `Cc1nc2ccccc2cc1OCc1ccc(F)cc1`, the activation was -0.6% (inactive).

With `CCOc1ccc(N(CC(=O)NCCc2ccc(OC)cc2)S(C)(=O)=O)cc1`, the activation was 0.5% (inactive).

As to `CCOc1ccc(N=Cc2c(O)n(-c3cccc(C)n3)c(=O)c3ccccc23)cc1`, the activation was 1.1% (inactive).

In the case of `Cc1cc(C)c2nc(N3CCCC3)c(C#N)cc2c1`, the activation was 3.7% (inactive).

As for `COc1ccc(-n2c(C)cc(C(=O)COC(=O)c3cc(OC)c(OC)cc3NC(=O)c3cccs3)c2C)cc1`, the activation is 8.5% (inactive).

With `COc1ccccc1CC(NC(C)=O)C(=O)NC1CCN(C(=O)Nc2ccccc2Cl)CC1` (stereo not drawn), the activation was 5.1% (inactive).

With `N#Cc1c(C(F)(F)F)cc(-c2ccc(Cl)cc2)nc1SCC(=O)O`, the activation is 3.2% (inactive).

As for `COCC1CCCN(Cc2nc(-c3ccc4c(c3)OCO4)no2)C1` (stereo not drawn), the activation is 10.9% (inactive).

Turning to `COC(=O)c1[nH]c2ccccc2c1NS(=O)(=O)c1ccc(OC)cc1OC`, the activation was 6.1% (inactive).

For the molecule `CCc1nnc(NC(=O)c2cccs2)s1`, the activation is 1.3% (inactive).

Turning to `Cc1ccccc1-c1n[nH]c(=S)n1/N=C/c1ccc(-c2ccccc2Br)o1`, the activation was 32.5% (active).

As to `Cc1nn(C)c(C(=O)NNC(=S)NC2CCCCC2)c1Cl`, the activation is -8.4% (inactive).

On to `Cc1ccc(C(=O)Cc2nnc(C)s2)cc1`, for which the activation was -2.5% (inactive).

For the molecule `COC(=O)c1[nH]c2ccccc2c1NC(=O)CN1CCCc2ccccc21`, the activation is 0.3% (inactive).

On to `Cc1nc(SCc2ccc(F)cc2)c([N+](=O)[O-])[nH]1`, for which the activation was 5.8% (inactive).

In the case of `COC(=O)C[n+]1cccc2ccccc21`, the activation was 4.1% (inactive).

For the molecule `C=C(C)CNC(=S)N/N=C/c1ccccc1OCC(=O)O`, the activation is 4.6% (inactive).

For `Nc1ccc(Nc2ccccc2)cc1`, the activation was 20.9% (active).

For `CCOC(=O)Cc1cc(=O)[nH]c(=O)[nH]1`, the activation was 1.2% (inactive).

For `O=C(O)C1C2CC2CN1C(=O)c1ccc(Cl)cc1Cl` (stereo not drawn), the activation is 4.2% (inactive).

With `COc1ccc(-c2ccc(CCC(=O)O)n2NC(=O)c2ccc(C(C)(C)C)cc2)cc1`, the activation was 4.4% (inactive).

As for `COC(=O)CSc1nccc(-c2cccs2)n1`, the activation was 4.8% (inactive).

Take `Cc1cc(-c2ccc(/C=N/n3cnnc3)o2)c([N+](=O)[O-])cc1C`: the activation was -9.4% (inactive).

As to `COc1cc(C(=O)NCc2nnc(SCC(=O)Nc3nc4ccc(C)cc4s3)o2)cc(OC)c1OC`, the activation was 4.6% (inactive).

With `COc1ccccc1CCNC(=O)CSc1nnc2ccc(-c3cccnc3)nn12`, the activation was 4.1% (inactive).

Regarding `C=CCn1c(-c2sc(-c3ccccc3)nc2C)n[nH]c1=S`, the activation is 0.8% (inactive).

Take `Cc1cc(N2C(=O)C(=O)/C(=C(/O)c3ccc(Cl)cc3)C2c2cccc(Br)c2)no1` (stereo not drawn): the activation was 20.6% (active).

For the molecule `CCCN1CNC(=S)N(CCc2ccccc2)C1`, the activation was 4% (inactive).

Regarding `CCOC(=O)c1ccccc1C(=O)N1CCOCCOCCOCC1`, the activation was -0.2% (inactive).

Regarding `COc1cc(C2C(C(=O)c3ccc(C)o3)=C(O)C(=O)N2Cc2cccnc2)ccc1O` (stereo not drawn), the activation is -0.3% (inactive).

In the case of `CC(C)NC(=O)CSc1ccccc1C(=O)NCc1ccc2c(c1)OCO2`, the activation was -1.4% (inactive).

Regarding `C=CCn1cc(-c2cccc(C(F)(F)F)c2)cc(C#N)c1=O`, the activation is 5.6% (inactive).

Turning to `CC1(C)CN(c2ccc(-c3ccnc4ncnn34)cc2)C1=O`, the activation is -2.6% (inactive).

Consider `CCOc1cnc(-c2c(-c3ccccc3Cl)noc2C)o1`, for which the activation is 9.5% (inactive).

Consider `O=C(/C=C/c1cnc2ccccc2n1)NC1CCCCCC1`, for which the activation is -0.4% (inactive).

As for `O=C(C1CCN(C2CCN(Cc3cccc4c3OCO4)CC2)CC1)N1CCOCC1`, the activation is 1.6% (inactive).

Regarding `CCC(C)(C)NC(=O)C(c1ccccn1)N(C(=O)c1csnn1)c1ccccc1` (stereo not drawn), the activation was 3.1% (inactive).

As for `COC(=O)NNC1=CC(=O)CC(C)(C)C1`, the activation is 5.4% (inactive).

Take `COc1ccc(CCN=C2SCC(=O)N2Cc2ccccc2)cc1OC`: the activation was -0.6% (inactive).

On to `Cc1nnc(SCCCCSc2nnc(C)c(=O)[nH]2)[nH]c1=O`, for which the activation was 4.2% (inactive).

`CCOc1cccc(C(=O)Nc2cccnc2)c1`: the activation was 4.5% (inactive).

Consider `O=c1c2ccccc2c(-c2ccccc2)nn1Cc1ccccc1`, for which the activation is 1% (inactive).

With `Cc1cc(Nc2ccccc2)n(C(=O)c2ccc(N)cc2)n1`, the activation was 3.5% (inactive).

For `Cc1cc2cc(CN(Cc3cccs3)Cc3nnnn3CC3CCCO3)c(=O)[nH]c2cc1C` (stereo not drawn), the activation is -4.1% (inactive).

Consider `CCCOc1ccc(N/C=C/C(=O)C(C)(C)C)cc1`, for which the activation was 2.3% (inactive).

Consider `CC(=O)c1cccc(CN2CCC(CO)(Cc3ccccc3)CC2)c1`, for which the activation is 0% (inactive).

As to `Cc1ccc(-c2ccc(/C=C(\C#N)C(N)=S)o2)c([N+](=O)[O-])c1`, the activation was 22.9% (active).

In the case of `CSCCC(=O)N1CCCC(CNC(=O)c2ccccc2Cl)C1` (stereo not drawn), the activation is 6% (inactive).

Consider `Cc1nc(-c2ccccc2)sc1-c1nc(-c2ccccc2)ncc1S(=O)(=O)c1ccccc1`, for which the activation is 19.3% (active).

With `O=C(Cc1ccccc1Cl)N1CCN(c2ccccn2)CC1`, the activation is -1% (inactive).

As for `Cc1n[nH]c(=O)nc1N/N=C/c1cccs1`, the activation is 22.1% (active).

`CCCn1c(=S)[nH]c2ccc(C(F)(F)F)cc21`: the activation is 7.7% (inactive).
